Experimental data from the supplement of paper PMC10849652.
Of roughly 8,800 targets only a part is listed; those with a hit were picked by preference. About 0.5% of all pairs of compound and target were hits.

Compound: CNC(=O)c1ccc(Nc2ncc(C(F)(F)F)c(NCc3nccnc3N(C)S(C)(=O)=O)n2)cc1 [defactinib]
Assay: log2 fold change, soluble protein after heating vs DMSO (PISA); higher = thermal stabilisation; K562 lysate, 10 uM; active = over 0.2 and 3.5 SD of the protein, either way, in both replicates (recomputed)
Outline: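 Quantification was by TMTpro 16plex LC-MS/MS with equalised channel sums, applied to the supernatant after 21,000xg for 90 min. Samples were crude K562 extract at 1 mg/mL protein in PBS pH 7.4 with 1 mM MgCl2, treated with 10 μM compound for 30 min, heated for 3 min across 48°C-58°C, pooled and brought to 0.5% NP-40 at 4°C. Values are log-two fold changes in thermal stability relative to solvent controls, from duplicates.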

Chain of UniProt Q9BXS6 (Q9BXS6 whole entry, looked up): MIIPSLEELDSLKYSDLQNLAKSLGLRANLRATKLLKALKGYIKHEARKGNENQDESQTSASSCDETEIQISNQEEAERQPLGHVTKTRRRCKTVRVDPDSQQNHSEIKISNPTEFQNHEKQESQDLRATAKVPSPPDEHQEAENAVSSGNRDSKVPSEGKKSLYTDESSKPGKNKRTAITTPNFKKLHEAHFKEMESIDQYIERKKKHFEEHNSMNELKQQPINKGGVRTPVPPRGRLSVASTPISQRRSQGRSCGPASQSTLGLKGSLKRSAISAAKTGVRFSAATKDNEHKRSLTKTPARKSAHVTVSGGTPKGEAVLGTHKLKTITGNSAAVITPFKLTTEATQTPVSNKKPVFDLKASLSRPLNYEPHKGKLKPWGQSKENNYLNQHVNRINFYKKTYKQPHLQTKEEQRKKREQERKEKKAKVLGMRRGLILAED
Chain of UniProt O00221 (O00221 whole entry, looked up): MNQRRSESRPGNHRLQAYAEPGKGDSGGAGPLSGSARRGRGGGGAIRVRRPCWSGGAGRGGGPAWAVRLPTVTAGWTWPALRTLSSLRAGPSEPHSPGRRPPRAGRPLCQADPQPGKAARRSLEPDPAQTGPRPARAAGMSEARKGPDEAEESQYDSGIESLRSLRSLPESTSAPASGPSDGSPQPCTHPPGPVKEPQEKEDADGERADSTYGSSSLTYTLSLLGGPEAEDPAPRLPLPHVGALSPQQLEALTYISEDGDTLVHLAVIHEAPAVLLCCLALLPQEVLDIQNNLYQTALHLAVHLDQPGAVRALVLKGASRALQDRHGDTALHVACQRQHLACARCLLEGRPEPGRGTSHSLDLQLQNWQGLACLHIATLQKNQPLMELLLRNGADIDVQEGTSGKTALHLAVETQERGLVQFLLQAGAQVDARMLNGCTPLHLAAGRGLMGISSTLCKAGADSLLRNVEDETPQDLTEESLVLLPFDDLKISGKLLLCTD
Chain of UniProt P43246 (P43246 whole entry, looked up): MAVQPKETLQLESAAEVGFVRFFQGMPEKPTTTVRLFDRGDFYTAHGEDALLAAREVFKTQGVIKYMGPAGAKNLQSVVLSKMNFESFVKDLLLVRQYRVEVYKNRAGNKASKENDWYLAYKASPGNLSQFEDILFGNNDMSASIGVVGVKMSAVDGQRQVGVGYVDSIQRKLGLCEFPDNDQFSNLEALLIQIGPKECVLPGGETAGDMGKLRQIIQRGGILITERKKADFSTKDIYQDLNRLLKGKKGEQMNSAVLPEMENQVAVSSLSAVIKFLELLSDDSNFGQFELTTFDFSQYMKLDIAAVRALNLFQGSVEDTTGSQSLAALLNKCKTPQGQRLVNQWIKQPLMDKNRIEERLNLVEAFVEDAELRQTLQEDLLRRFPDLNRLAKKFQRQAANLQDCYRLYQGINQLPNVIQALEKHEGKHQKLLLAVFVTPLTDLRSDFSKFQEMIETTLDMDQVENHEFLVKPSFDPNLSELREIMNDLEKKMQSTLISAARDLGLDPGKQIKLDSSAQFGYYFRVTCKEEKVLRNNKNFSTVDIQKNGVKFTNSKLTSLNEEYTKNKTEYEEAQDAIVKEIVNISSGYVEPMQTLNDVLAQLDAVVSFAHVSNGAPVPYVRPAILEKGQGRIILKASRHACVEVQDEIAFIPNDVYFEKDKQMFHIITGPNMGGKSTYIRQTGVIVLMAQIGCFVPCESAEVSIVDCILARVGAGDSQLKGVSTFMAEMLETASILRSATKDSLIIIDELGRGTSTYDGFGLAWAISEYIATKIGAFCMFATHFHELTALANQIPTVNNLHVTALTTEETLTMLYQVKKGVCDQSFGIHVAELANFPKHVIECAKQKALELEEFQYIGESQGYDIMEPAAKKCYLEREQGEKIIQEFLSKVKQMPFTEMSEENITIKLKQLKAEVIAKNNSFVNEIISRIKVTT
Chain of UniProt Q6IBW4 (Q6IBW4 whole entry, looked up): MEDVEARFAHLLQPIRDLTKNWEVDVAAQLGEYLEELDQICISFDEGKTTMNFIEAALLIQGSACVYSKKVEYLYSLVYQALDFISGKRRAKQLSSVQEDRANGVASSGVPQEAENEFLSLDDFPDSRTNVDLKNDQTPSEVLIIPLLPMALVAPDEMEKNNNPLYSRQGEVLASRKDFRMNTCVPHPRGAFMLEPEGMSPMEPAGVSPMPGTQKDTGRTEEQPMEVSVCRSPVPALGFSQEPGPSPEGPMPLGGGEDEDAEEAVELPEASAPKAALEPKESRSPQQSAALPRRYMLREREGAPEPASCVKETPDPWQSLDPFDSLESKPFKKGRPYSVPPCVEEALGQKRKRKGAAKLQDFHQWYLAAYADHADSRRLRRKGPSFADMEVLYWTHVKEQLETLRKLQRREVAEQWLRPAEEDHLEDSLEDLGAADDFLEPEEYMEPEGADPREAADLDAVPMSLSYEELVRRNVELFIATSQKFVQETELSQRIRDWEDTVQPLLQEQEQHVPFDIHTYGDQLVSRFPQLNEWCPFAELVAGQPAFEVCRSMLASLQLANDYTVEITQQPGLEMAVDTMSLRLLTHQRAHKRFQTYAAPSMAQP
Chain of UniProt Q9Y530 (Q9Y530 whole entry, looked up): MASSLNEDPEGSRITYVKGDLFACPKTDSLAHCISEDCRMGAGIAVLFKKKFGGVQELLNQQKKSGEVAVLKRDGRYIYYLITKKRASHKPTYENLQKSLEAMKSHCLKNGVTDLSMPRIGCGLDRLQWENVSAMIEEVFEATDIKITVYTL
Chain of UniProt Q8NC60 (Q8NC60 whole entry, looked up): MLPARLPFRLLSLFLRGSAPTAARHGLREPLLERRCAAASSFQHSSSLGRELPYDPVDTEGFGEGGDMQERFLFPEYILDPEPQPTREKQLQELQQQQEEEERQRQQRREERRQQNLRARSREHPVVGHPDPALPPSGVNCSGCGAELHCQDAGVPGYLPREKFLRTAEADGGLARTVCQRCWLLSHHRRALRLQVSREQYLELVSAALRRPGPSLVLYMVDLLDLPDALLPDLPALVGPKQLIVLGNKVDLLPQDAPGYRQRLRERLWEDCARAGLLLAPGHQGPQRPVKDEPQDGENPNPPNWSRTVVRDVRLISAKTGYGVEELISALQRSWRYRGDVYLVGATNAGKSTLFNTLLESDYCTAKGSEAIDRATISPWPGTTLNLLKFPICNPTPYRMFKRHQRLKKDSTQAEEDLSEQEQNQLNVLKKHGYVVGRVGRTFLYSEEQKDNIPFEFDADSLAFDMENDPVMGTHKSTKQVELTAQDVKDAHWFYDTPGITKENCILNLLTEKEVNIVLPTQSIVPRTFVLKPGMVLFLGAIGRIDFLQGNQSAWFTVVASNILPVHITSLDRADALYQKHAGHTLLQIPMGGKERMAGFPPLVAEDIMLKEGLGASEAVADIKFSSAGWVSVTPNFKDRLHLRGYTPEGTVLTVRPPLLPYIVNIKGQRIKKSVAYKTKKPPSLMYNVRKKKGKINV
Chain of UniProt P20585 (P20585 whole entry, looked up): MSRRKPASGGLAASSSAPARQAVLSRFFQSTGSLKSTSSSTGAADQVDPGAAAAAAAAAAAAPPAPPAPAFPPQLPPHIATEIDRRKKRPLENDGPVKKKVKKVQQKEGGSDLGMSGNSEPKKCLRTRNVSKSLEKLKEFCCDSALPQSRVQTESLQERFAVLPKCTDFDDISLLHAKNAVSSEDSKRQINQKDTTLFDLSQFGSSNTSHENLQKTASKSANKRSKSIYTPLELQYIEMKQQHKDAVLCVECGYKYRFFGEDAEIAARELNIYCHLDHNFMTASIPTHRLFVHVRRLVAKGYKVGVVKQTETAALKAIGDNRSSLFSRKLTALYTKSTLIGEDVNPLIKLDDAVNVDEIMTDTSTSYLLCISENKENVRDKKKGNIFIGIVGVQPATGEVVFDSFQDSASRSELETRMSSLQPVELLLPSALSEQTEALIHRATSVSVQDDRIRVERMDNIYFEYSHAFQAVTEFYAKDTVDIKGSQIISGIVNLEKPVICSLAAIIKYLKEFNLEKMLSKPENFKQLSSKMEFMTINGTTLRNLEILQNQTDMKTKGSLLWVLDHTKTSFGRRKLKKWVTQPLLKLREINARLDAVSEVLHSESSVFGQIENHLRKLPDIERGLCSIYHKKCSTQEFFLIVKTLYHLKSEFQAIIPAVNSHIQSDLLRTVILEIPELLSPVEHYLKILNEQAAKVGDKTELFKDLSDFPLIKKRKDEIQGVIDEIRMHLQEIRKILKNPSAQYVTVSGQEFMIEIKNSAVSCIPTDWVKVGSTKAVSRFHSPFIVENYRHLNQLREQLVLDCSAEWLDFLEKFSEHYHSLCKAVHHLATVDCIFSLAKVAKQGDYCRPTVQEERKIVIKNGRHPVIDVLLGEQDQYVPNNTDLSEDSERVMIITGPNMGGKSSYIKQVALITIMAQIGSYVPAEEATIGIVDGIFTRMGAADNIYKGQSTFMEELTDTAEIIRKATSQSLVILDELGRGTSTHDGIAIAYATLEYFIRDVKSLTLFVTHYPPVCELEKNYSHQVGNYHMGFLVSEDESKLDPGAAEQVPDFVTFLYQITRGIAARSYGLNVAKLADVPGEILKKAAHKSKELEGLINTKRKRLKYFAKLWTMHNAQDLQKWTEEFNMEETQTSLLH
Chain of UniProt Q9UFN0 (Q9UFN0 whole entry, looked up): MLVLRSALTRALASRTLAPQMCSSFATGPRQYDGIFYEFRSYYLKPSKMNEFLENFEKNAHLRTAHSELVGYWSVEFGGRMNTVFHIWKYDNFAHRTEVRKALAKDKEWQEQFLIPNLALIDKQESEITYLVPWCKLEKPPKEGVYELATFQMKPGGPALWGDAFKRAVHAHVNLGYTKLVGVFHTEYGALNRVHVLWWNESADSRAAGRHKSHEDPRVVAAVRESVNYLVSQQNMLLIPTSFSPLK
Chain of UniProt P18440 (P18440 whole entry, looked up): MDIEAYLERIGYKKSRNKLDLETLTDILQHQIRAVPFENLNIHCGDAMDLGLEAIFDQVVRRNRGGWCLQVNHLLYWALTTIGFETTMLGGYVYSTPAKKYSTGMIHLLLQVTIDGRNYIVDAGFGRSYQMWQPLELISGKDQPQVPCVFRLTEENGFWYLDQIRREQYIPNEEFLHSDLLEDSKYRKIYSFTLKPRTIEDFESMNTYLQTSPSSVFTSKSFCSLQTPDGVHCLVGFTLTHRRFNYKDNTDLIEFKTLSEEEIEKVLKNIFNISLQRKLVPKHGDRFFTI

| Target | log2 fold change |
| --- | --- |
| ORC2 (UniProt Q13416) | 0.034 (inactive) |
| NIPSNAP3A (UniProt Q9UFN0) | -0.021 (inactive) |
| N6AMT1 (UniProt Q9Y5N5) | 0.361 (active) |
| OTUD7B (UniProt Q6GQQ9) | 0.022 (inactive) |
| MSH2 (UniProt P43246) | 0.023 (inactive) |
| MRPL53 (UniProt Q96EL3) | 0.051 (inactive) |
| NFKBIE (UniProt O00221) | 0.054 (inactive) |
| NCAPH2 (UniProt Q6IBW4) | 0.005 (inactive) |
| MRPS18A isoform 2 (UniProt Q9NVS2) | -0.024 (inactive) |
| NOB1 (UniProt Q9ULX3) | 0 (inactive) |
| NCAPG2 (UniProt Q86XI2) | 0.023 (inactive) |
| NUMB (UniProt P49757) | -0.02 (inactive) |
| OARD1 (UniProt Q9Y530) | 0.037 (inactive) |
| NF1 (UniProt P21359) | 0.012 (inactive) |
| NTMT1 (UniProt Q9BV86) | 0.065 (inactive) |
| MYD88 isoform 6 (UniProt Q99836) | 0.013 (inactive) |
| NUSAP1 (UniProt Q9BXS6) | 0.027 (inactive) |
| MVB12A (UniProt Q96EY5) | 0.056 (inactive) |
| NAT1 (UniProt P18440) | 0.05 (inactive) |
| MSH3 (UniProt P20585) | 0.023 (inactive) |
| NCK1 (UniProt P16333) | -0.02 (inactive) |
| NGLY1 (UniProt Q96IV0) | 0.022 (inactive) |
| NOA1 (UniProt Q8NC60) | -0.076 (inactive) |
| NUB1 (UniProt Q9Y5A7) | -0.007 (inactive) |
